# Measured values as given in the supplement of paper PMC10515830.
# Structures can show the parent of a compound that is named as a salt.
# Key:
# Details in all cases: 10 µM; exposure time 6 h
# [1] = tested on: Danio rerio larvae (5 dpf); test: difference in excitability vs DMSO (percentage points); higher = more excitable than DMSO
# Method in brief: (§1)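 Wild-type zebrafish larvae at 5 dpf were kept in 96-well plates and exposed for 6 h to 100 µL egg water holding library compound at a final concentration of 10 µM. From 3 h into exposure, the plates were held at 28.5 ℃ and photographed every 6 s through a 3-h programme of moving lines and 100 ms, 400Hz tones. Each behaviour was scored by Z-LaP Tracker, a DeepLabCut model, and averaged over 48 larvae per compound. Every value gives the compound mean minus the vehicle control mean, in percentage points.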
# [2] = tested on: Danio rerio larvae (5 dpf); test: difference in startle response vs DMSO (percentage points); higher = stronger startle than DMSO
# Method in brief: as §1
# [3] = tested on: Danio rerio larvae (5 dpf); test: difference in activity during first hour vs DMSO (percentage points); higher = more activity than DMSO
# Method in brief: as §1
# [4] = tested on: Danio rerio larvae (5 dpf); test: difference in habituation to acoustic stimuli vs DMSO (percentage points); higher = more habituation than DMSO
# Method in brief: as §1
# [5] = tested on: Danio rerio larvae (5 dpf); test: difference in combined optomotor response to red, green and blue moving lines vs DMSO (percentage points); higher = stronger optomotor response than DMSO
# Method in brief: as §1
Compound,difference in excitability [1],difference in startle response [2],difference in activity during first hour [3],difference in habituation to acoustic stimuli [4],difference [5]
O=C(NC1CCN(CCCCC2(C(=O)NCC(F)(F)F)c3ccccc3-c3ccccc32)CC1)c1ccccc1-c1ccc(C(F)(F)F)cc1 [Lomitapide],17,-3.26,-7.94,-2.68,-5.57
CNCC(=O)OCc1cccnc1N(C)C(=O)OC(C)[n+]1cnn(C[C@](O)(c2cc(F)ccc2F)[C@@H](C)c2nc(-c3ccc(C#N)cc3)cs2)c1 (stereo not given in full) [Isavuconazonium (sulfate)],28.4,4.1,-13.1,-2.82,-5.6
Nc1ccn([C@@H]2CS[C@H](CO)O2)c(=O)n1 [Lamivudine],0.811,2.66,9.03,2.12,2.14
Nc1nc(Cl)nc2c1ncn2[C@@H]1O[C@H](CO)[C@@H](O)[C@@H]1F [Clofarabine],-0.183,-0.201,0.725,2.7,1.77
COc1ccccc1Oc1c(NS(=O)(=O)c2ccc(C(C)(C)C)cc2)nc(-c2ncccn2)nc1OCCO [Bosentan],11.1,-7.54,2.38,2.24,-0.979
C[C@](N)(Cc1ccc(O)cc1)C(=O)O [Metyrosine],0.523,8.55,-8.67,12.3,-4.59
NCCC(O)(P(=O)(O)O)P(=O)(O)O [Pamidronate (sodium salt)],9.47,4.04,-2.6,-0.604,2.29
O=C(CCCN1CCC(O)(c2ccc(Cl)cc2)CC1)c1ccc(F)cc1 [Haloperidol],17.7,-2.56,12.4,-7.67,-5.9
COc1ccccc1OCC(O)CO (stereo not given) [Guaifenesin],1.91,-2.97,10.9,3.83,6.79
CCO/N=C(\C(=O)N[C@@H]1C(=O)N2C(C(=O)[O-])=C(Sc3nc(-c4cc[n+](C)cc4)cs3)CS[C@H]12)c1nsc(NP(=O)(O)O)n1,2.56,0.685,4.29,-3.93,-5.35
Nc1nc2c(ncn2COCCO)c(=O)[nH]1 [Acyclovir],2.27,2.62,-4.23,8.37,-2.63
CN(C)CCC(c1ccc(Cl)cc1)c1ccccn1 (stereo not given) [Chlorpheniramine (maleate)],1.12,-4.13,-11.1,-6.14,-4.02
N#CC[C@H](C1CCCC1)n1cc(-c2ncnc3[nH]ccc23)cn1 [Ruxolitinib (phosphate)],-1.61,4.35,6.14,-4.72,17.9
CCCSc1nc(N[C@@H]2C[C@H]2c2ccc(F)c(F)c2)c2nnn([C@@H]3C[C@H](OCCO)[C@@H](O)[C@H]3O)c2n1 [Ticagrelor],4.33,1.19,2.64,1.79,9.27
NC(=O)N[C@@H](CCC(=O)O)C(=O)O [N-Carbamyl-L-Glutamic Acid],5.63,-0.75,17.4,3.65,8.31
CC(=O)O[C@]1(C(C)=O)CC[C@H]2[C@@H]3C[C@H](C)C4=CC(=O)CC[C@]4(C)[C@H]3CC[C@@]21C [Medroxyprogesterone 17-acetate],9.28,-1.88,-1.67,-11.4,-9.37
Cc1c(-c2ccccc2)oc2c(C(=O)OCCN3CCCCC3)cccc2c1=O [Flavoxate (hydrochloride)],8.74,1.49,13.3,-3.99,8.27
Nc1nnc(-c2cccc(Cl)c2Cl)c(N)n1 [Lamotrigine],4.96,-1.15,-6.88,4.75,8.87
C[N+]1(C)[C@@H]2CC[C@H]1C[C@@H](OC(=O)C(O)c1ccccc1)C2 (stereo not given in full) [Methylhomatropine (bromide)],5.63,0.325,2.46,1.2,-3.01
Cn1c(=O)cc(N2CCC[C@@H](N)C2)n(Cc2ccccc2C#N)c1=O [Alogliptin (benzoate salt)],9.09,5.66,10.7,-0.862,0.5
COc1cc2ncnc(Nc3ccc(F)c(Cl)c3)c2cc1NC(=O)/C=C/CN1CCCCC1,16.4,0.667,-10.7,-0.587,6.72
O=C1c2cccc3c2[C@H](CCC3)CN1[C@@H]1CN2CCC1CC2 [Palonosetron (hydrochloride)],16.7,-3.75,19.7,2.14,4.37
OC[C@H]1O[C@@H](n2cnc3c2N=CNC[C@H]3O)C[C@@H]1O [Pentostatin],4.36,-6.74,2.27,0.584,3.35

Compound,difference in excitability [1],difference in startle response [2],difference in activity during first hour [3],difference in habituation to acoustic stimuli [4],difference [5]
O=C(O[C@@H]1C[C@@H]2C[C@H]3C[C@H](C1)N2CC3=O)c1c[nH]c2ccccc12 [Dolasetron],10.9,-3.55,2.6,7.35,6.71
CC(C)(C(=O)O)c1ccc(C(O)CCCN2CCC(C(O)(c3ccccc3)c3ccccc3)CC2)cc1 (stereo not given) [Fexofenadine (hydrochloride)],4.09,2.98,11.3,0.612,5.51
Cc1cccc(CN2CCN(C(c3ccccc3)c3ccc(Cl)cc3)CC2)c1 (stereo not given) [Meclizine (hydrochloride)],6.31,-8.4,21.1,-9.92,-14.3
CC(C)CN(C[C@@H](O)[C@H](Cc1ccccc1)NC(=O)O[C@H]1CCOC1)S(=O)(=O)c1ccc(N)cc1 [Amprenavir],-3.12,-6.45,6.71,0.569,7.88
NCCCC(N)(C(=O)O)C(F)F (racemic) [DL-α-Difluoromethylornithine (hydrochloride hydrate)],-2.42,-3.99,10.2,2.49,2.05
CC(C)NCC(O)c1ccc(NS(C)(=O)=O)cc1 (stereo not given) [Sotalol (hydrochloride)],-4.39,-2.26,12,-2.03,-2.43
C[C@H]1O[C@H](O[C@H]2[C@H](O)[C@@H](O)[C@@H](O[C@H]3[C@H](O)[C@@H](O)C(O)O[C@@H]3CO)O[C@@H]2CO)[C@H](O)[C@@H](O)[C@@H]1N[C@H]1C=C(CO)[C@@H](O)[C@H](O)[C@H]1O (stereo not given in full) [Acarbose],11,-8.81,-0.68,-4.5,4.03
N=C(N)NCCC[C@@H](NC(=O)[C@@H]1CCCN1C(=O)[C@@H]1CSSCCC(=O)N[C@@H](Cc2ccc(O)cc2)C(=O)N[C@@H](Cc2ccccc2)C(=O)N[C@@H](CCC(N)=O)C(=O)N[C@@H](CC(N)=O)C(=O)N1)C(=O)NCC(N)=O [Desmopressin (trifluoroacetate salt)],0.805,-0.652,28.8,-4.29,5.42
CCCCN1CCCCC1C(=O)Nc1c(C)cccc1C (stereo not given) [Bupivacaine],0.996,-2.63,13.4,2.63,6.71
FC(F)OC(Cl)C(F)(F)F (stereo not given) [Isoflurane],11.1,8.95,-15.9,-1.84,-13
CC[N+](C)(C)c1cccc(O)c1 [Edrophonium (chloride)],-0.775,-0.613,5.67,7.33,3.51
CCOC(=O)[C@@](C)(N)Cc1ccc(O)c(O)c1 [Methyldopate],14.5,1.24,-2.29,-2.04,-2.04
CC(C(=O)O)c1cccc(C(=O)c2ccccc2)c1 (racemic) [(±)-Ketoprofen],0.309,-1.06,8.57,6.2,11.1
CCCCc1ncc(/C=C(\Cc2cccs2)C(=O)O)n1Cc1ccc(C(=O)O)cc1 [Eprosartan (mesylate)],7.16,-7.77,-8.19,-4.96,5.89
COc1ccc2[nH]c([S@@+]([O-])Cc3ncc(C)c(OC)c3C)nc2c1 [Esomeprazole Magnesium],8.33,7.11,4.64,-0.745,5.95
CNCC(O)c1ccc(OC(=O)C(C)(C)C)c(OC(=O)C(C)(C)C)c1 (stereo not given) [Dipivefrin (hydrochloride)],-3.61,-15.1,46.2,-2.07,2.48
N#Cc1cc(NC(=O)C(=O)O)c(Cl)c(NC(=O)C(=O)O)c1 [Lodoxamide],4.92,3.04,-7.99,1.72,1.61
CC12CC3CC(C)(C1)CC(N)(C3)C2 [Memantine (hydrochloride)],4.15,-1.38,1.52,2.49,3.21
CS(=O)(=O)OCCCCOS(C)(=O)=O [Busulfan],1.08,2.56,2.59,2.63,3.07
CC(C)OC(=O)C(C)(C)Oc1ccc(C(=O)c2ccc(Cl)cc2)cc1 [Fenofibrate],13.8,-6.52,45.6,-9.59,-15.8
Clc1ccc(CO/N=C(\Cn2ccnc2)c2ccc(Cl)cc2Cl)c(Cl)c1 [Oxiconazole (nitrate)],5.37,-6.72,-22.9,-11,-17.3
CN1CC2c3ccccc3Oc3ccc(Cl)cc3C2C1 (racemic) [(±)-Asenapine],15.8,-0.436,46.3,-12.3,-1.19
